Assay results: the supplement of paper PMC6555819

Legend:
Assay in all cases: PBM binding z-score (relative to random genomic background probes); higher = stronger binding; sequences stand for … in GC…GCGATTGACAGCGTAGAATGAAGG
[1] = system: PPARg:RXRa DBDmut IVT, anti-RXR (DBD mutation: RXRa K156A/R161A, NR concentration 270 nM, RXRa partner concentration 90 nM)
In short: (§1)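 Binding z-scores take random background probes as their reference. They come from custom Agilent 4×180K protein-binding microarrays incubated 1 h with ligand-free nuclear receptor dimers, with antibodies against each partner (one per run) detecting binding. Scanned fluorescence was regression-normalized.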

[2] = system: PPARg:RXRa IVT, anti-PPARg (NR concentration 270 nM, RXRa partner concentration 90 nM)
In short: as §1

[3] = system: PPARg DBDmut:RXRa IVT, anti-PPARg (DBD mutation: PPARg1 K132A/R137A, NR concentration 270 nM, RXRa partner concentration 90 nM)
In short: as §1

[4] = system: PPARg DBDmut IVT, anti-PPARg (DBD mutation: PPARg1 K132A/R137A, NR concentration 270 nM)
In short: as §1

[5] = system: PPARg homodimer (NR concentration 180 nM)
In short: as §1

[6] = system: PXR:RXRa (NR concentration 270 nM, RXRa partner concentration 90 nM)
In short: as §1

[7] = system: PXR homodimer (NR concentration 270 nM)
In short: as §1

[8] = system: RARa:RXR (NR concentration 270 nM, RXRa partner concentration 90 nM)
In short: as §1

[9] = system: RARa homodimer (NR concentration 270 nM)
In short: as §1

[10] = system: RARb:RXRa (NR concentration 270 nM, RXRa partner concentration 90 nM)
In short: as §1

[11] = system: RARb homodimer (NR concentration 270 nM)
In short: as §1

[12] = system: RARg:RXRa (NR concentration 270 nM, RXRa partner concentration 90 nM)
In short: as §1

[13] = system: RARg homodimer (NR concentration 270 nM)
In short: as §1

[14] = system: RXRa DBDmut IVT, anti-RXR (DBD mutation: RXRa K156A/R161A, NR concentration 90 nM)
In short: as §1

[15] = system: RXRa homodimer (NR concentration 180 nM)
In short: as §1

[16] = system: THRa:RXRa (NR concentration 90 nM, RXRa partner concentration 90 nM)
In short: as §1

[17] = system: THRa homodimer (NR concentration 90 nM)
In short: as §1

[18] = system: VDR homodimer (NR concentration 270 nM)
In short: as §1

| Sequence | PBM binding z-score [1] | PBM binding z-score [2] | PBM binding z-score [3] | PBM binding z-score [4] | PBM binding z-score [5] | PBM binding z-score [6] | PBM binding z-score [7] | PBM binding z-score [8] | PBM binding z-score [9] | PBM binding z-score [10] | PBM binding z-score [11] | PBM binding z-score [12] | PBM binding z-score [13] | PBM binding z-score [14] | PBM binding z-score [15] | PBM binding z-score [16] | PBM binding z-score [17] | PBM binding z-score [18] |
| --- | --- | --- | --- | --- | --- | --- | --- | --- | --- | --- | --- | --- | --- | --- | --- | --- | --- | --- |
| CGGACTGGGGCAGAAAGGTTACCATACCATCCGG | 3.24 | 4.12 | -0.341 | -0.159 | 1.44 | 1.41 | 0.0628 | 1.82 | 0.413 | 2.12 | 2.51 | 1.79 | 1.69 | -0.693 | 1.85 | 1.29 | -0.00516 | 0.148 |
| GCTCGGAGGGCAAGGTCAGAGCTTTGTCCGTAGA | 0.731 | 1.11 | -2.58 | -1.43 | 2.03 | 2.07 | -0.437 | 2.52 | -0.775 | 3.76 | 3.27 | 3.7 | 3.86 | 0.857 | 2.93 | 2.76 | 0.825 | 0.967 |
| ATCTCTAGGGAACCAAGTTCAGTGAATGCCGAAC | 0.604 | 0.283 | 0.0886 | 0.863 | 0.45 | 1.24 | 1.73 | 0.461 | 0.0341 | 0.674 | 1.21 | 0.277 | 0.53 | 0.569 | 0.332 | 0.497 | -0.301 | 2.58 |
| CCGACTGGGGCATAGGTTACCATACTCAGTACGA | 2.91 | 4.3 | -0.132 | -0.537 | 0.866 | 0.141 | -0.441 | 0.637 | -0.24 | 0.735 | 0.786 | 0.922 | 0.833 | -0.223 | 1.03 | 0.28 | -0.456 | -0.332 |
| AGAATGAGGTTATACGTAGATAAGGGAAGAAAGT | 2.89 | 2.2 | 1.07 | 1.1 | 0.963 | 1.17 | 0.795 | 1.65 | 0.439 | 1.37 | 0.654 | 1.77 | 1.26 | 1.23 | 2.29 | 2.11 | 0.472 | 0.781 |
| TCTTGTAGATCAATAGAGTTTAAGAAAGTGCGCT | 1.58 | 0.625 | 0.851 | 0.852 | -0.192 | 2.24 | 0.847 | 0.263 | 0.0115 | 0.375 | 0.231 | 0.0376 | 0.187 | 0.774 | 0.274 | 0.289 | -0.976 | 0.914 |
| CGAACTAGGTCAGAACAGGACAGTGAGGGATGAT | 7.05 | 7.16 | 2.36 | 0.0779 | 0.578 | 0.829 | 0.211 | 1.06 | 0.238 | 2.94 | 2.12 | 2.44 | 3.18 | 0.709 | 1.47 | 3.57 | 0.102 | -0.141 |
| CCTAGCAGGCGAATCTGGGTCACTCAAGGCTTGA | 4.47 | 5.39 | -1.46 | -1.28 | 0.225 | 0.221 | -0.605 | 1.13 | -0.282 | 0.812 | 1.53 | 0.494 | 0.428 | 0.0113 | 0.669 | 2.71 | 0.222 | -0.316 |
| ACTCGCAGGACAAAGGTCAGAGCTACGCCAGTGA | 0.731 | 2.9 | 0.371 | -0.29 | 1.88 | 3.6 | 0.075 | 4.72 | 0.499 | 4.29 | 4.26 | 5.2 | 5.21 | 0.845 | 5.45 | 3.03 | 0.0955 | 0.474 |
| CCTAGTTGCTCAAGGTCACACACGCTATAGGTAC | 1.51 | 2.33 | 0.625 | 0.725 | 3.56 | 4.21 | 2.68 | 4.4 | 2.45 | 3.97 | 4.14 | 4.56 | 4.78 | 2.19 | 4.8 | 4.05 | 4.51 | 4 |
| TCTTGTAGATCAATAGAGGTTAAGAATGTGCGCT | 2 | 1.37 | 0.489 | 0.485 | 0.502 | 1.65 | 0.282 | 1.86 | 0.562 | 0.764 | 1.06 | 0.814 | 0.559 | 0.783 | 1.38 | 2.15 | -0.391 | 0.277 |
| ATCTCGAGGTAACAAGTTCAGTGAAAGAGAGGAC | 0.257 | 1.41 | 0.523 | 1.06 | 0.56 | 1.74 | 1.63 | 1.3 | 0.416 | 1.73 | 1.83 | 2.13 | 1.42 | 0.518 | 1.15 | 2.31 | 0.969 | 2.28 |
| CGAATTAGGTCAGAACAGGACAGTGAAGGATGAT | 7.02 | 7.15 | 2.8 | 1.42 | 1.73 | 1.09 | 0.149 | 1.31 | 1.19 | 3.29 | 2.36 | 2.65 | 3.43 | 0.886 | 1.29 | 3.86 | 1.01 | 0.142 |
| CGAAATAGGTCAGAACAGGACAGTGAAGGATGAT | 6.51 | 6.4 | 1.62 | 1.69 | 1.47 | 1.69 | 0.395 | 1.87 | 1.05 | 3.71 | 2.82 | 3.36 | 4.15 | 0.269 | 2.42 | 4.13 | 0.228 | 0.382 |
